The target in one test is Albumin (Bos taurus) (UniProt P02769). The test is described as follows: compounds binding labelled BSA control protein – biochemical, small-molecule microarray, Alexa647 label, 635/667 nm fluorescence, artefact control for SMM control protein annotation, profiling panel (AID 1118).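 Also: score merges 667 nm emission intensity and signal-to-noise per printed compound spot.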 The settings on record: BSA-A647 binding, fluorescence 635 nm, higher = more signal.
The nature of test [1]: probe aXIP binding to arrayed compounds – biochemical, NeuroSMM set, 635/667 nm fluorescence, primary screen (AID 1119).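 Also: probe is the protein aXip251-270 applied at 1 µg/mL to compound-printed slides; binding of probe to printed compounds measured as 667 nm fluorescence plus signal to noise.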 To be noted: small-molecule microarray, higher = more signal, called active from +8 up or from −8 down.
Test [2] can be described thus: probe aNOTCH3 binding on compound microarray – biochemical, small-molecule microarray, 635/667 nm fluorescence, primary screen (AID 1120).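 Also: probe is a biotin-tagged antibody raised against NOTCH3 rather than NOTCH3 protein; score merges spot fluorescence near 667 nm with spot signal to noise.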 To be noted: higher = more signal.
The nature of test [3]: probe aNOTCH2 binding on compound microarray – biochemical, small-molecule microarray, 635/667 nm fluorescence, primary screen (AID 1121).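 Also: score merges feature fluorescence read at 667 nm with its signal to noise.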 To be noted: higher = more signal.
Test [4] addresses Carbonic anhydrase 2 (Homo sapiens) (UniProt P00918). In words: compounds binding carbonic anhydrase 2 – biochemical, small-molecule microarray, Alexa647-labelled CAII, profiling panel (AID 1122). To be noted: CAII-A647 binding fluorescence, higher = more signal.
Test [5] in a line: COS7 lysate on small-molecule microarray, probe aHis, 635 nm (AID 1123).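 Also: z-score combines 667nm fluorescence intensity with signal-to-noise per printed compound spot.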 To be noted: COS7 cell lysate, fluorescence, higher = more signal.
A short description of test [6]: probe aLAP1 signal on lysate-treated microarray – cell lysate, small-molecule microarray, COS7 lysate, primary screen (AID 1124).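 Also: lysate comes from COS7 cells expressing LAP1 and is applied at 0.3 µg/mL; score merges spot fluorescence near 667 nm with signal-to-noise over triplicate slides.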 The settings on record: probe aLAP1, fluorescence, higher = more signal.
The test system of a further test is Sam68 (KHDRBS1). The test is described as follows: compounds binding KHDRBS1 protein – biochemical, small-molecule microarray, 635 nm fluorescence, primary screen (AID 1125).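 Also: score merges 667 nm channel intensity with signal to noise over triplicate slides.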 To be noted: higher = more signal.
Test [7] deals with Chordin-like protein 2 (CHRDL2). In words: compounds binding chordin-like 2 – biochemical, small-molecule microarray, 635 nm fluorescence, primary screen (AID 1126).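 Also: printed compound slides probed with Chrdl2 protein at 4 µg/mL for 1 h at 4 C; score merges 667 nm emission intensity with signal to noise over three replicate slides.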 To be noted: fluorescence 635 nm, higher = more signal.
Test [8] addresses Concanavalin-A (Canavalia ensiformis) (UniProt P02866). The test is described as follows: compounds binding concanavalin A lectin – biochemical, small-molecule microarray, Alexa647 label, 635 nm, artefact control for SMM control protein annotation, primary screen (AID 1127).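 Also: z combines 667 nm emission intensity with signal-to-noise across three replicate slides.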 The settings on record: ConA-A647 binding fluorescence, higher = more signal.
Test [9] can be described thus: compounds binding Alexa647 anti-His antibody – biochemical, small-molecule microarray, 635 nm fluorescence, artefact control for SMM control protein annotation, primary screen (AID 1128).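 Also: score merges feature fluorescence with signal-to-noise for each printed compound spot.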 The settings on record: higher = more signal.
In test [10] the test system is Human papillomavirus type 1a E7 protein (residues 1-88). The test is described as follows: HPV1a E7 small-molecule binders, primary screen, biochemical, small-molecule microarray, residues 1-88, 635 nm (AID 1129). To be noted: small-molecule microarray binding, fluorescence 635 nm; higher = more signal.
Test [11] concerns the target Focal adhesion kinase 1 (Homo sapiens) (UniProt Q05397). In words: PTK2 protein binding on printed compound slides – biochemical, small-molecule microarray, 635/667 nm fluorescence, BSA, DTT, primary screen (AID 1130).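 Also: composite of spot emission at 667 nm and signal to noise over triplicate slides.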 To be noted: 635 nm fluorescence, higher = more signal.
Test [12] relates to Fibrinogen (Alexa647-labelled). The test is described as follows: Alexa647-fibrinogen binding to printed small molecules – biochemical, small-molecule microarray, 635/667 nm fluorescence, artefact control for SMM control-protein annotation, profiling panel (AID 1131).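 Also: z-score merges 667 nm fluorescence with per-spot signal-to-noise over triplicate slides.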 To be noted: fibrinogen-A647 binding fluorescence, higher = more signal.
Test [13] concerns the target Follistatin (Homo sapiens) (UniProt P19883). The test is described as follows: FST protein binding to printed compounds – biochemical, small-molecule microarray, 635/667 nm fluorescence, primary screen (AID 1132). The settings on record: 635 nm fluorescence, higher = more signal.
The target in test [14] is Fibroblast growth factor 2 (Homo sapiens) (UniProt P09038). In words: basic fibroblast growth factor binding to printed compounds – biochemical, small-molecule microarray, 635/667 nm fluorescence, primary screen (AID 1133). To be noted: FGF2, fluorescence 635/667, higher = more signal.
The nature of test [15]: JC-1 mitochondrial potential readout, lung cancer cells – cell-based, A549, JC-1 fluorescence, basal, 24 h, 100 nL, profiling panel (AID 1138).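 Also: A549 lung adenocarcinoma cells under basal conditions with no added stimulus; test concentration not given here.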 The settings on record: higher = more signal.
Another test concerns Lefty1. The test is described as follows: Lefty1 protein binding to printed compounds – biochemical, small-molecule microarray, 635/667 nm fluorescence, primary screen (AID 1139). The settings on record: fluorescence 635/667, higher = more signal.
For test [16], the system named is wheat germ agglutinin (Triticum aestivum), Alexa647-labelled. In words: Alexa647-WGA lectin binding to printed small molecules – biochemical, small-molecule microarray, 635/667 nm fluorescence, artefact control for SMM control-protein annotation, profiling panel (AID 1140).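 Also: score merges 667 nm feature emission with signal to noise over triplicate slides.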 The settings on record: WGA-A647 binding, 635 nm fluorescence, higher = more signal.
Test [17] has as its target Luciferin 4-monooxygenase (Photinus pyralis) (UniProt P08659). The test is described as follows: inhibition of purified Photinus pyralis luciferase – biochemical, luminescence, purified enzyme, 2006 set, primary screen (AID 1141).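 Also: cell-free assay with purified firefly luciferase at 100 ng per well in PBS; test concentration not given here.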 The settings on record: purified firefly luciferase, SteadyGlo luminescence, 30 min; higher = more signal, called active from +8 up or from −8 down.

The values that follow come from PubChem BioAssay.

Molecules are shown by their SMILES. Calls of active or inactive are those of the source.

Sequence of Concanavalin-A (Canavalia ensiformis) (P02866 whole entry, looked up): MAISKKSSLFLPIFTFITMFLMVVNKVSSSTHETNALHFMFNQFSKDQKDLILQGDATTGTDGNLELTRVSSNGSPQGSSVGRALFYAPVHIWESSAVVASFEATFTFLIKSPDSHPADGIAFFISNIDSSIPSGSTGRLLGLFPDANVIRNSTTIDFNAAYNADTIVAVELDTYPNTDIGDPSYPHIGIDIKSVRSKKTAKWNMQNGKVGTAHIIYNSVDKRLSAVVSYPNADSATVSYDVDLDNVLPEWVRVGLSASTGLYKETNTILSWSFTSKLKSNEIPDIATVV
Sequence of Follistatin (Homo sapiens) (P19883 whole entry, looked up): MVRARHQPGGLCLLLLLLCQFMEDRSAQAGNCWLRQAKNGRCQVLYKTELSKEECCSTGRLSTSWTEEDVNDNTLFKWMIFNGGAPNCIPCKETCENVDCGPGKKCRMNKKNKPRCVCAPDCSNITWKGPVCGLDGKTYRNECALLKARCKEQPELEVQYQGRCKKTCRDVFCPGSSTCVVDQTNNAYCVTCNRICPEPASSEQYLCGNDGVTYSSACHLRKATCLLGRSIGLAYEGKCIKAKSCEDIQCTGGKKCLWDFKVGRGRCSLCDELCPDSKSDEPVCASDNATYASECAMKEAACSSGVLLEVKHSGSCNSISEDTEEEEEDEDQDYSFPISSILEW
Sequence of Fibroblast growth factor 2 (Homo sapiens) (P09038 whole entry, looked up): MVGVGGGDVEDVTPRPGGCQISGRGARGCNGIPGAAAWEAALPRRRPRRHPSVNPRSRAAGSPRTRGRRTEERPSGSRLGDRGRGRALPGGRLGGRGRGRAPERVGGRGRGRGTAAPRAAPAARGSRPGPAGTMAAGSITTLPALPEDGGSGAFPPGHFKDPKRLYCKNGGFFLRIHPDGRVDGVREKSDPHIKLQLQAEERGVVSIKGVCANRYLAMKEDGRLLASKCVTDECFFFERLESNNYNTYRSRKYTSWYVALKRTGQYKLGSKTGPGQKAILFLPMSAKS
Sequence of Focal adhesion kinase 1 (Homo sapiens) (Q05397 whole entry, looked up): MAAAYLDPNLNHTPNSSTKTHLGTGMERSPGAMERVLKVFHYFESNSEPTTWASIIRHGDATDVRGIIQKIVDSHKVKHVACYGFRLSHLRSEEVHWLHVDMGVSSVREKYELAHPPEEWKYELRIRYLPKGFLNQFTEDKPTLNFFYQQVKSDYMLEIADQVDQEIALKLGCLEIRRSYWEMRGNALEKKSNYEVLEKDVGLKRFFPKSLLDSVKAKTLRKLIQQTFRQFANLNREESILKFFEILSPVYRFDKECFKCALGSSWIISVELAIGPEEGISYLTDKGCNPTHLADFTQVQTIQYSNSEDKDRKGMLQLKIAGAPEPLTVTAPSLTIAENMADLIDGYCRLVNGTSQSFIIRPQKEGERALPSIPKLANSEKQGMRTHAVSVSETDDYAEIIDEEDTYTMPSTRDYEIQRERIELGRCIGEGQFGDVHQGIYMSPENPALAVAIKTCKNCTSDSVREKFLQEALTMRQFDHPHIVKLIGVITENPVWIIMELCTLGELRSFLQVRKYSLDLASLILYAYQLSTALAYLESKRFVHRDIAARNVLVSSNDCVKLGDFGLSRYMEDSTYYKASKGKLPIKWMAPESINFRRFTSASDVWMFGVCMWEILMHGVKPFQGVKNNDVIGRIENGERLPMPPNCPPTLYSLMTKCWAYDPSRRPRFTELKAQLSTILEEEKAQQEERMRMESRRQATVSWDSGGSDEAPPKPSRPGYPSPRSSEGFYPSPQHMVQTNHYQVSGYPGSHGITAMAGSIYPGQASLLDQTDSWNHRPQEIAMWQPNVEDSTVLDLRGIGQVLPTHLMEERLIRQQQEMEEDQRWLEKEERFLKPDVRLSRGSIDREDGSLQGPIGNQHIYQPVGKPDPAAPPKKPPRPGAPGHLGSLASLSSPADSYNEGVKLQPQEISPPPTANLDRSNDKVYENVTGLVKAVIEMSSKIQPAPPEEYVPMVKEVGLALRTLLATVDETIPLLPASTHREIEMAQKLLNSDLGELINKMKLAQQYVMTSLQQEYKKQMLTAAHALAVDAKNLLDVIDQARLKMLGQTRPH
Sequence of Albumin (Bos taurus) (P02769 whole entry, looked up): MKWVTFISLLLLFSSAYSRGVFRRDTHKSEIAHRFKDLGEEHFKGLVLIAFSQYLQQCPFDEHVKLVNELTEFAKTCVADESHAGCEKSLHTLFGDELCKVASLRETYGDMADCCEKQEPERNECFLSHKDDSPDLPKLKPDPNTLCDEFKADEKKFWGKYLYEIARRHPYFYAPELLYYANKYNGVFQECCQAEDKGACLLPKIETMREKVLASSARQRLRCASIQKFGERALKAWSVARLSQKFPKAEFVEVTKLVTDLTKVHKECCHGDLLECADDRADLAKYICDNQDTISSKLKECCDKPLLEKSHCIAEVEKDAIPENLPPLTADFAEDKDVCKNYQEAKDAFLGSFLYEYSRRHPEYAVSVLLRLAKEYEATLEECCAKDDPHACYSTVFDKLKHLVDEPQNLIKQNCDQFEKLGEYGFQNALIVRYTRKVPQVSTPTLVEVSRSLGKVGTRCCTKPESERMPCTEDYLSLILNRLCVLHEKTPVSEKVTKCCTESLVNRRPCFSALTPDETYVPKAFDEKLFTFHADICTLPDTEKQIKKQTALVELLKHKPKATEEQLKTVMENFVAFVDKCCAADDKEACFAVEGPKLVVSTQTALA
Sequence of Luciferin 4-monooxygenase (Photinus pyralis) (P08659 whole entry, looked up): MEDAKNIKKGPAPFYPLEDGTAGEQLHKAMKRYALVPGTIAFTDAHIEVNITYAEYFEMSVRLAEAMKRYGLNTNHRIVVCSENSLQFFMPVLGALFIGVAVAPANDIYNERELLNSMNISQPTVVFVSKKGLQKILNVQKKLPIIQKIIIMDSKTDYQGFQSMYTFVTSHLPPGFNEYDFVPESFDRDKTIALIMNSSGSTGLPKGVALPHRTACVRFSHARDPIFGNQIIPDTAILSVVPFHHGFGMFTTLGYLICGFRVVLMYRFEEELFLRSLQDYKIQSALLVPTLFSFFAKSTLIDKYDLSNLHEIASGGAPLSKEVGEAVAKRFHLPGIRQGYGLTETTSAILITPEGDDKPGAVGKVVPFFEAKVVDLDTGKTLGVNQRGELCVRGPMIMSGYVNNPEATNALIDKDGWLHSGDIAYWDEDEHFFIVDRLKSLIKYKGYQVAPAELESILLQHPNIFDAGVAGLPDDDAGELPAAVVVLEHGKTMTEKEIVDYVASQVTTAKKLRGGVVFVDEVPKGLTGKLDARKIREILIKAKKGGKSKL

In the case of `COCCOC(=O)N1C(=O)[C@@]2(c3cc(C#CC4(O)CCCCCC4)ccc31)[C@H](c1ccc(O)cc1)N1[C@H](c3ccccc3)[C@H](c3ccccc3)OC(=O)[C@H]1[C@@H]2C(=O)N1CCCCCCC1`, the composite z-score in the test with Albumin (Bos taurus) was 0.304; in test [2], 0.295; in [3], -0.123; in [4], 0.267; in [5], 1.33; in test [6], 0.855. Further, the composite z-score in the test on Sam68 (KHDRBS1) was 1.24; in [7], 0.33; in test [8] it was 0.423; in [9] it was 1.01; in test [10] it was 1.19; in [11] it was 0.817. Besides, the composite z-score in [12] was found to be 0.605; in test [13], 1.39; in test [14] it was 0.608; in the test with Lefty1, 0.851; in [16], 0.907. Besides, the composite Z-score in test [1] was -0.0498 (inactive). In addition, the results for the z-score in test [15] and in test [17] were 0.7 and -0.552 (inactive), respectively.
`COc1ccc(C(O)C2C=CC3C(=O)N(c4ccccc4)C(=O)C3N2Nc2ccc([N+](=O)[O-])cc2)c2ccccc12` (stereo not given): the composite z-score is 0.941 with Albumin (Bos taurus); 0.155 in test [2]; 0.0702 in test [3]; 0.575 in test [4]; 2.5 in test [5]; 1.44 in test [6]. The composite z-score was 1.3 with Sam68 (KHDRBS1); 0.308 in test [7]; 1.22 in test [8]; 0.57 in test [9]; 1.25 in test [10]; 0.846 in test [11]. Also, the composite z-score in [12] was determined as 1; in test [13], 0.91; in test [14] it was 0.54; with Lefty1 it was 0.0679; in test [16], 1.21. In addition, the composite Z-score in test [1] was 0.372 (inactive). Further, the z-score in [15] is -1.56; in [17] it was 1.19 (inactive).
`O=C1C2C=CC(C(O)c3cccs3)N(Nc3ccc([N+](=O)[O-])cc3)C2C(=O)N1c1ccccc1` (stereo not given): the composite z-score in the test with Albumin (Bos taurus) is 0.523; in test [2] it was 0.0105; in test [3], -0.0694; in [4], 0.759; in test [5], 2.08; in [6] it was 0.218. Besides, the composite z-score was 0.909 with Sam68 (KHDRBS1); 0.0721 in test [7]; 0.585 in test [8]; 0.482 in test [9]; 1.11 in test [10]; 0.894 in [11]. Further, the composite z-score in [12] is 0.697; in test [13], 0.337; in test [14], -0.105; with Lefty1, -0.457; in test [16], 0.844. Moreover, the composite Z-score in test [1] is -0.506 (inactive). The z-score in [15] is -0.908; in [17], 1.1 (inactive).
`CC(C)OC(=O)CC(=O)CC(O)c1cccc([N+](=O)[O-])c1` (stereo not given): the composite z-score in the test with Albumin (Bos taurus) was 0.799; in [2] it was 0.241; in [3], -0.177; in [4] it was 0.633; in [5], 0.707; in [6], -0.107. The composite z-score in the test on Sam68 (KHDRBS1) was determined as 1.22; in [7], 0.01; in [8], 0.828; in test [9] it was 0.68; in [10] it was 1.14; in test [11], 0.4. The composite z-score in test [12] was 0.438; in [13] it was 0.461; in test [14], -0.277; in the test with Lefty1, -0.0245; in test [16], 0.265. The composite Z-score in test [1] is -0.144 (inactive). For the same compound, the z-score in test [15] was -0.428; in test [17], 1.9 (inactive).
For `COC(=O)C(CC#Cc1ccc2c(c1)[C@]1(C(=O)N2)[C@H](C(=O)N2CCc3cc(OC)c(OC)cc3C2)[C@H]2C(=O)O[C@H](c3ccccc3)[C@H](c3ccccc3)N2[C@@H]1c1ccccc1OCCO)C(=O)OC`, the composite z-score in the test with Albumin (Bos taurus) was 0.27; in [2] it was 0.0793; in [3] it was -0.135; in [4], 0.59; in [5], 2.3; in test [6] it was -0.461. Besides, the composite z-score came out at 1.3 with Sam68 (KHDRBS1); 0.463 in [7]; 1.14 in [8]; 1.21 in test [9]; 1.19 in test [10]; 0.536 in test [11]. The composite z-score was 0.613 in test [12]; 1.4 in test [13]; 1.39 in [14]; 1.55 in the test with Lefty1; 1.17 in test [16]. In addition, the composite Z-score in test [1] was 0.112 (inactive). In addition, the z-score was -1.64 in test [15] and -0.134 (inactive) in test [17].
